From PubChem BioAssay
Lassa entry inh: blocks Lassa virus binding to or entry into cells | Lassa virus pseudotype entry inhibition, cell reporter | Potency, µM (doses to about 37.9 µM), without a hit: top-dose activity change, negative = inhibition, hits mostly inhibitors | 300,000 compounds, 1.2% hits; calls by dose curve; tested in HEK293 cells; further: potency means the concentration at half of the fitted maximal effect; nearly all actives have a fitted effect of over 50% in size
FMDV inh: antivirals against foot and mouth disease virus; Potency, µM (titrated, usually from 57.9 µM), for the others: at the top dose activity change, negative = inhibition, most hits filed as inhibitors; 410,000 compounds, 1.2% hits; FMDV antiviral cell-based qHTS; calls by dose curve; tested in HEK293T cells; further: read-out not given here; potency means the concentration at half of the fitted maximal effect; nearly all actives have a fitted effect of over 45% in size
Marburg entry inh: Marburg virus entry inhibition; Marburg virus pseudotyped entry inhibition, cell reporter; Potency, µM (series often up to 37.8 µM), inactives show at the highest dose activity change, negative = inhibition, hits mostly inhibitors; 300,000 compounds, 1.8% hits; AID 540276; calls by dose curve; tested in HEK293 cells; further: potency means the concentration at half of the fitted maximal effect
Vaccinia mCherry: inhibitors of vaccinia virus infection (mCherry reporter signal). Vaccinia virus mCherry reporter infection, fluorescence. Potency, µM (top dose mostly 36.5 µM), inactives show at the top dose activity change, negative = inhibition, actives largely listed as inhibitors. 310,000 compounds, 0.63% hits; calls by dose curve; tested in A549 cells; further: potency means the concentration at half of the fitted maximal effect; nearly all actives have a fitted effect of over 35% in size
VACV Venus inh: inhibitors of vaccinia virus (Venus reporter); Vaccinia virus Venus reporter expression, fluorescence; Potency, µM (titrated, usually from 36.5 µM), for the others: at the top dose activity change, negative = inhibition, usual class: inhibitors; 330,000 compounds, 0.46% hits; calls by dose curve; tested in A549 cells; further: potency means the concentration at half of the fitted maximal effect; nearly all actives have a fitted effect of over 30% in size
HCMV antiviral: inhibitors of human cytomegalovirus; 410,000 compounds, 4.5% hits; AID 1259415; activity change, negative = inhibition, % at 57.5 µM; HFF cells, HCMV-luciferase reporter, 72 h; stronger effect = lower value; in the data active means activity change below about -60%; inconclusive means no clear call, values can overlap the other calls; inactive means above about -39%
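Two-dose cell screen: HFF monolayers treated with compounds and infected with luciferase-expressing HCMV at 1 PFU/cell, 72 h at 37C, then lysed for luciferase measurement.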
Active calls of the source: *; [ ] = another dose, or the depositor's remark. Most compounds without a hit are left out; they make up all but 6.5% or so of the library. On the % scale 0 is the no-effect control and ±100 the full control effect.

What do the screens show for `O=C(Nc1cccc(C(F)(F)F)c1)C1CCCN(S(=O)(=O)c2cccc3nonc23)C1` (stereo not given)?
Lassa entry inh: 8.8%[46.1 µM]; FMDV inh: -13.8%; Marburg entry inh: 22.4%[46.1 µM]; Vaccinia mCherry: -13.6%; VACV Venus inh: -14.4%; HCMV antiviral: -19.0

How did Oc1ccc(C=Nc2ccc(N3CCOCC3)cc2)c(O)c1 do in these assays?
Lassa entry inh: inconclusive; FMDV inh: 16.1%; Marburg entry inh: inconclusive; Vaccinia mCherry: -7.4%; VACV Venus inh: -10.5%; HCMV antiviral: 11.2

What do the screens show for `N[C@H](C(=O)O)[C@@H]1CC(Cl)=NO1`?
FMDV inh: -17.0%; Vaccinia mCherry: 2µM*; VACV Venus inh: inconclusive

What do the screens show for `COc1ccc(NC(=O)/C=C/c2cc(Br)ccc2OC)cc1`?
Lassa entry inh: -4.9%; FMDV inh: -1.5%; Marburg entry inh: 11.7%; VACV Venus inh: -16.2%; HCMV antiviral: -29.0

Results for O=[N+]([O-])c1ccc(N2CCN(C(=S)NCc3ccc(Cl)cc3)CC2)cc1 ?
FMDV inh: inconclusive; Vaccinia mCherry: -27.1%; VACV Venus inh: inconclusive; HCMV antiviral: -90.2*

How did Cc1ccc(OCC(=O)Nc2cccc(-c3nc4ccccc4o3)c2C)cc1C do in these assays?
Lassa entry inh: -11.3%[46.1 µM]; FMDV inh: -16.1%; Marburg entry inh: 5.5%[46.1 µM]; Vaccinia mCherry: -19.2%; VACV Venus inh: -10.4%; HCMV antiviral: -60.1*

Results for COCc1ccc(CN2Cc3ccccc3OC(c3ccccc3F)C2)o1 (stereo not given) ?
FMDV inh: 1.8%; Vaccinia mCherry: inactive; VACV Venus inh: -28.3%

How did C[C@]12CCCCC3=CC(=O)C=C[C@@]31OCC2 do in these assays?
HCMV antiviral: -0.2

What do the screens show for `CCC(C)S(=O)(=O)c1oc(-c2ccc(F)cc2)nc1S(=O)(=O)c1ccc(F)cc1` (stereo not given)?
Lassa entry inh: inconclusive; FMDV inh: inconclusive; Marburg entry inh: inconclusive; Vaccinia mCherry: inactive; VACV Venus inh: -26.8%; HCMV antiviral: -100.2*

Results for Cc1cccc(C)c1Nc1oc(-c2ccccc2)nc1C(C)(C)C ?
Marburg entry inh: 1.6%[14.2 µM]

How did CCn1c(C)nc2cc(C(=O)N/N=C/c3cccc(OC)c3O)ccc21 do in these assays?
Lassa entry inh: inconclusive; FMDV inh: 5.1%; Marburg entry inh: inconclusive; Vaccinia mCherry: 10µM*; VACV Venus inh: inconclusive; HCMV antiviral: -15.3

What do the screens show for `CCCc1cc(-c2nc(N)ncc2-c2csc(C)n2)c(O)cc1OC`?
FMDV inh: -9.8%; HCMV antiviral: -17.6

Results for COc1ccccc1NS(=O)(=O)c1cccc(NC(=O)NCCCl)c1 ?
FMDV inh: 7.5%; Vaccinia mCherry: -9.4%; VACV Venus inh: -3.9%; HCMV antiviral: 9.6

Results for Cc1ccc(/C=N/NC(=O)c2cccnc2)s1 ?
Lassa entry inh: -16.5%[46.1 µM]; FMDV inh: 9.7%; Marburg entry inh: 0.7%[46.1 µM]; Vaccinia mCherry: inactive; VACV Venus inh: -3.3%; HCMV antiviral: -5.0

Results for CC(/C=C/c1ccco1)=N\NC(=O)CNc1cccc(C)c1 ?
FMDV inh: -16.0%; HCMV antiviral: -60.7*

Results for O=S(=O)(c1ccc(Cl)cc1)N1CCN=C1SCc1cccnc1 ?
FMDV inh: -2.4%; Vaccinia mCherry: -16.1%; VACV Venus inh: -26.0%; HCMV antiviral: -75.2*

Results for CC(CCc1ccccc1)NC(=O)COC(=O)c1ccc(S(C)(=O)=O)c([N+](=O)[O-])c1 (stereo not given) ?
Lassa entry inh: inconclusive; FMDV inh: inconclusive; Marburg entry inh: inconclusive; Vaccinia mCherry: inconclusive; VACV Venus inh: inconclusive; HCMV antiviral: -98.5*

Results for CCCc1cc(=O)[nH]c(SCC(=O)c2cc(C)n(CCOC)c2C)n1 ?
Lassa entry inh: 5.5%; FMDV inh: 11.0%; Marburg entry inh: 9.9%; HCMV antiviral: 48.4
